# Laboratory results published in PubChem BioAssay AID485344 (National Center for Advancing Translational Sciences (NCATS), 2010).
# About 6,900 (2%) of roughly 340,000 compounds were called active. No stated cut-off is given here; in the data, active means inhibition above about 30%; inactive means below that, where a call was filed. For the sample, actives were picked, then their nearest neighbours and some compounds at random.
# Molecular target: D(2) dopamine receptor (Homo sapiens) (UniProt P14416)
# Sequence (P14416 whole entry, looked up): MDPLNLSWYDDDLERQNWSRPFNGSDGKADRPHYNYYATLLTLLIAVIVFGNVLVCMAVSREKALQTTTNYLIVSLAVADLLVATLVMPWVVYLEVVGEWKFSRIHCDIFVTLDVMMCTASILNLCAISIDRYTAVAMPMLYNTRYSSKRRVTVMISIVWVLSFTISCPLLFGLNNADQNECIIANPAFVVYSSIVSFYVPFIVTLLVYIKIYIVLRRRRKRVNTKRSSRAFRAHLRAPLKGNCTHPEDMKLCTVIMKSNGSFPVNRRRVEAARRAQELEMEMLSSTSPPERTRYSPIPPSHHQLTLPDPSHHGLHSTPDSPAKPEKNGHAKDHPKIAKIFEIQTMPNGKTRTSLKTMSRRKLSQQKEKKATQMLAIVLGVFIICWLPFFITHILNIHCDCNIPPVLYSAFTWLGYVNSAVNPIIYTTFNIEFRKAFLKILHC
# Assay: HTS Assay for Allosteric Antagonists of the Human D2 Dopamine Receptor: Primary Screen for Antagonists; further: 0% is about no effect
# Details: HEK293 TREx D2 cells, calcium flux, dopamine EC80; at 10 µM; stronger effect = higher value
# Source text: NIH Chemical Genomics Center [NCGC] NIH Molecular Libraries Probe Centers Network [MLPCN] MLPCN Grant: NS064831-01 Assay Submitter (PI): David Sibley Dopamine receptors (DARs) are involved in the etiology and/or therapy of a number of neuropsychiatric and endocrine disorders. For instance, all receptor-based antiparkinsonian drugs work via stimulating the D2 DAR subtype whereas all FDA-approved antipsychotic agents are antagonists of this receptor. […] There are three different types of allosteric modulators that we are seeking, two of which will stimulate or augment receptor signaling, allosteric agonists and potentiators, while the third, allosteric antagonists, will attenuate receptor signaling. The present primary screening assay measures compound antagonism after an EC80 addition of dopamine by tracking calcium flux in a […], inducible Hek293 Trex D2 cell line.
# Freshly passaged cells are plated in 1536 well black, clear bottom plates at a density of 4000 cells/well in 3 ul of complete media containing 1x tetracycline inducer. After an overnight incubation at 30 C in 5% CO2, cells are loaded with 2 ul of the no wash Calcium Assay Kit (ABD Bioquest) and incubated at room temperature for 30 to 90 minutes. Agonist read: A 10 cycle (1 second/cycle) baseline measurement is taken and then the FDSS online 1536 pintool delivers 23 nl of compound library (as well as dopamine controls) to the plate. The plate is measured for kinetically at 1 cycle/sec for 180 seconds. Following the 180 second read, 1 ul of an EC80 (negative modulation assay) is delivered by an onboard pipette head. Measurements are taken kinetically for an additional 180 seconds.
row,Structure (SMILES),inhibition
1,CCC(=O)Nc1ccc2c(c1)nc(CCN1CCN(c3ccccn3)CC1)n2C,57% (active)
2,COc1ccc(C2=NN(C(=O)CSc3nnnn3C)C(c3ccco3)C2)cc1 (stereo not drawn),-18.6% (inactive)
3,CC(=O)NCC(=O)N(Cc1ccco1)C1(C(=O)NC2CCCC2)CCCCC1,22.2% (inactive)
4,COC(=O)c1cccc(NC(=O)CN2CCC(NC(=O)c3cc(OC)c(OC)c(OC)c3)CC2)c1,-8.24% (inactive)
5,O=C(c1cccs1)N1CCN(Cc2ccc3c(c2)OCO3)CC1,86.6% (active)
6,CCS(=O)(=O)N1CCC(N2CCN(c3ccccc3)CC2)CC1,73.1% (active)
7,Cc1cccc(N2CCN(C(=O)c3cccc(N4C(=O)C5C6C=CC(C6)C5C4=O)c3)CC2)c1C (stereo not drawn),-3.04% (inactive)
8,O=C(c1ccc(=O)[nH]c1)N(Cc1ccco1)C1(C(=O)NC2CCCCC2)CCCCC1,37.6% (active)
9,CC(C)(C)NC(=O)C(c1ccc(Cl)cc1)N(CCO)C(=O)c1snc(C(N)=O)c1N (stereo not drawn),-7.69% (inactive)
10,CC(O)CNCCOc1cccc(Oc2ccccc2)c1 (stereo not drawn),-19.3% (inactive)
11,O=C(Cn1nnc(-c2ccccc2)n1)NC(=O)NC1CCCC1,-8.79% (inactive)
12,COc1cccc2[nH]c(C(=O)NCCc3ccccc3)cc12,-14.1% (inactive)
13,Fc1ccccc1Cn1cnc(NC(=S)NCCc2ccccc2)n1,40.1% (active)
14,Cc1ccccc1-c1cc(C(=O)NCc2cccs2)n(CC2CC(c3cccnc3)=NO2)n1 (stereo not drawn),37.9% (active)
15,O=C(c1cccc(C(=O)N2CCN(c3ccc(F)cc3)CC2)c1)N1CCN(c2ccc(F)cc2)CC1,19.6% (inactive)
16,CCCC[C@H]1COCCS(=O)(=O)N1Cc1cccc(Cl)c1,0.354% (inactive)
17,O=C(CN1C(=O)COc2ccccc21)NCCN1CCc2ccccc2C1,9.13% (inactive)
18,CC1CN(C(=O)CCC(=O)NC2CCN(Cc3ccccc3)CC2)c2ccccc2O1 (stereo not drawn),-8.98% (inactive)
19,CC(=O)c1ccc(NC(=O)C2CC(=O)Nc3nc4ccccc4n32)cc1 (stereo not drawn),-1.67% (inactive)
20,CC(=O)Nc1ccc(-c2csc(NC(=O)Nc3ccccc3)n2)cc1,0.929% (inactive)
21,CC(OC(=O)/C=C/c1ccccc1)C(=O)NC1CCCCC1C (stereo not drawn),-2.14% (inactive)
22,N#Cc1ccc(OCC(=O)NC(=O)NC2CCS(=O)(=O)C2)cc1 (stereo not drawn),39.2% (active)

row,Structure (SMILES),inhibition
1,CC1CN(CCCOc2ccccc2-c2ccccc2)CC(C)O1 (stereo not drawn),49.7% (active)
2,CC(C)Oc1ccc(S(=O)(=O)N2CCOCC2)cc1NC(=O)C1CCCC1,-5.29% (inactive)
3,COc1ccc(-c2c(C#Cc3ccccc3)c3ccccc3n2C)cc1,9.11% (inactive)
4,Nc1nnc(SCCN2C(=O)c3ccccc3S2(=O)=O)s1,49.1% (active)
5,O=C(c1cc2ccccc2o1)N1CCN(S(=O)(=O)c2ccc(Cl)s2)CC1,17.4% (inactive)
6,COc1ccc(C(C)(C)C)cc1NC(=O)CCN1C(=O)C2CCCCC2C1=O (stereo not drawn),11.5% (inactive)
7,CC(=O)c1cnc(-c2ccccc2)s1,-11.4% (inactive)
8,CCN(c1ccccc1)S(=O)(=O)c1ccc(OCC(=O)N2CCCC2)cc1,-6.24% (inactive)
9,COc1cccc(N2CCN(CC(=O)Nc3ccnn3C3CCCC3)CC2)c1,19.5% (inactive)
10,O=C(c1ccc(Cl)cc1)c1ccc(OCC(O)CN2CCCCC2)cc1 (stereo not drawn),11.7% (inactive)
11,COc1cc2[nH]c(=O)n(Cc3ccc(C(=O)NC4CCN(Cc5ccccc5)CC4)cc3)c(=O)c2cc1OC,90.8% (active)
12,CC(=O)Nc1ccc(S(=O)(=O)N(CCc2ccccc2)CC(=O)N/N=C/c2ccc(C(=O)O)cc2)cc1,10.8% (inactive)
13,O=C(NCCCN1CCN(c2ccc(F)cc2)CC1)Nc1ccc([N+](=O)[O-])cc1,45.2% (active)
14,C#CCOCCOCCOCCNc1nc(N2CCN(C(=O)CCCCCCCCCCNC(=O)Cn3cc(CCCCCN)nn3)CC2)nc(N2CCN(C(=O)CCCCCCCCCCNC(=O)[C@H](CO)n3cc(CCCSC)nn3)CC2)n1,1.73% (inactive)
15,CC(OC(=O)CN1C(=O)c2ccccc2C1=O)C(=O)c1ccccc1 (stereo not drawn),10.6% (inactive)
16,Cc1ccsc1C(C(=O)NC1CCCCC1)N(C(=O)Cc1cccs1)C1CC1 (stereo not drawn),2.03% (inactive)
17,N#CCc1ccc(OC(=O)c2cccnc2)cc1,0.882% (inactive)
18,CCCSc1nsc(N)n1,-5.55% (inactive)
19,O=C(O)Cc1sc(-c2ccccc2)nc1-c1cccs1,3.67% (inactive)
20,Cn1c(=O)[nH]c(=O)c2c1nc(CN(Cc1ccccc1)Cc1ccccc1)n2CCN1CCOCC1,10.3% (inactive)
21,O=S(=O)(c1cccs1)N1CCN(CCOc2ccccc2)CC1,-9.4% (inactive)
22,CCOc1ncccc1C(=O)Nc1ccc(S(=O)(=O)Nc2nc(C)cc(C)n2)cc1,-33.5% (inactive)

row,Structure (SMILES),inhibition
1,Cc1ccc(OCCNC(=O)CN2C(=O)NC3(CCCC3)C2=O)cc1,1.97% (inactive)
2,CCOC(=O)C1CCCN(Cc2nc(N)nc(Nc3ccc(C)cc3)n2)C1 (stereo not drawn),12.9% (inactive)
3,O=C(CCC(=O)c1cccs1)NCc1ccccc1,34.9% (active)
4,COc1ccccc1Nc1nnc(SC(C)C(=O)NC2CC2)s1 (stereo not drawn),-7.77% (inactive)
5,CCOC(=O)N1CCC(Nc2c(NCCN3CCN(c4cccc(Cl)c4)CC3)c(=O)c2=O)CC1,-2.93% (inactive)
6,O=C(NC1CCCCC1)c1ccc(-c2ccc(Cl)cc2)o1,17.9% (inactive)
7,O=CN1CCN(C(=O)c2ccc(Br)o2)CC1,-1.93% (inactive)
8,CC(=O)c1cc(CN2CCC(C(=O)Nc3cccc(-c4cscn4)c3)CC2)cs1,10.7% (inactive)
9,CS(=O)(=O)N1CCC(C(=O)N2CCN(c3ccccc3)CC2)CC1,47.3% (active)
10,Cc1ccccc1N1CCN(CCCN2C(=O)C3CCCCN3C2=O)CC1 (stereo not drawn),-27.4% (inactive)
11,Cc1ccc(CN2CCCOCCS2(=O)=O)cc1,-5.42% (inactive)
12,COc1cccc(CNC(=O)Cc2csc(Nc3nc(=S)[nH]c4ccccc34)n2)c1,-15.6% (inactive)
13,CC(C)CCN1CCN=C1N(C)C,8.98% (inactive)
14,COc1cc(OC)cc(-c2c(-c3cccs3)c3cc(-c4ccc(OC)cc4F)ccc3n2C)c1,-3.09% (inactive)
15,Nc1cc(N)nc(SCC(=O)Nc2cccc(S(=O)(=O)N3CCCCC3)c2)n1,3.49% (inactive)
16,COc1cc(C(=O)N2CCN(C/C=C/c3ccccc3)CC2)cc(OC)c1C,0.0553% (inactive)
17,N#CC1(NC(=O)COC(=O)Cc2n[nH]c(=O)c3ccccc23)CCCCC1,-5.98% (inactive)
18,O=c1ccc(S(=O)(=O)N2CCCC2)cn1Cc1nc(-c2ccccc2)no1,15.2% (inactive)
19,O=C(Nc1ncc([N+](=O)[O-])s1)C1COc2ccccc2O1 (stereo not drawn),5.74% (inactive)
20,Cc1nnc(NC(=O)CSc2nc(C3CCCCC3)nc3ccccc23)s1,35.4% (active)
21,COc1ccc(CN2CCN(C(=O)c3cc(C4CC4)nn3-c3ccccc3)CC2)cc1F,-4.93% (inactive)
22,CC1CCCCC1NC(=O)CO/N=C/c1ccc(OC(F)F)cc1 (stereo not drawn),34.1% (active)

row,Structure (SMILES),inhibition
1,COc1ccccc1CNC(=O)CCCNS(=O)(=O)c1cccc2nsnc12,42.4% (active)
2,Cc1ccccc1Nc1nc(N)nc(COC(=O)CCC(=O)c2ccc(F)cc2)n1,2.44% (inactive)
3,Cc1cc(OCCN2CCCC2)ccc1C(C)C,-8.05% (inactive)
4,CCOc1ccc(NC(=O)CN(C)C(=O)CCSc2ccc(F)cc2)cc1OCC,-8.24% (inactive)
5,COC(=O)c1cccc(NC(=O)c2cccc(N3C(=O)CCC3=O)c2)c1,0.805% (inactive)
6,Cn1c(CCN2CCCCCC2)nc2cc(NC(=O)Nc3ccccc3)ccc21,0.502% (inactive)
7,Cc1ccc(COC(=O)CN2C(=O)NC3(CCCC3)C2=O)cc1,-1.94% (inactive)
8,Cn1nc(C(=O)OCC(=O)N(Cc2ccccc2)C(C)(C)C)c2ccccc2c1=O,-16.5% (inactive)
9,Cc1ccnc(Nc2nc3ccccc3s2)n1,39.5% (active)
10,O=c1oc2ccc(C#CC3(O)CCCCC3)cc2cc1-n1cc(-c2ccsc2)nn1,2.59% (inactive)
11,CC(CCc1ccccc1)NC(=O)c1ccc(Br)o1 (stereo not drawn),-19.1% (inactive)
12,CC(=O)C1=C(C)NC(=O)NC1c1cc(Br)ccc1OCC#N (stereo not drawn),-0.972% (inactive)
13,Cc1cc(C(=O)Nc2nnc(C3CC3)s2)c(C)s1,3.85% (inactive)
14,CCOC(=O)c1c(C)[nH]c(C)c1C(=O)CSc1nc(N)cc(N)n1,49.1% (active)
15,O=S(=O)(c1ccc(SCc2ccc(Br)cc2)nc1)N1CCOCC1,-7.49% (inactive)
16,CCCN(C(=O)c1nc2nccc(C)n2n1)c1c(N)n(Cc2ccccc2)c(=O)[nH]c1=O,13.1% (inactive)
17,O=C(CSc1nc(C2CC2)nc2ccccc12)Nc1cccc(O)c1,6.46% (inactive)
18,CCn1c(SCC(=O)NCC2CCCO2)nc2ccccc21 (stereo not drawn),-20.8% (inactive)
19,CCN(CC)CCC(c1ccc2c(c1)OCO2)c1c(OC)cc(OC)c2c(-c3ccccc3)cc(=O)oc12 (stereo not drawn),13.4% (inactive)
20,COc1cc(C#Cc2ccc3cc(CCCO)oc(=O)c3c2)cc(OC)c1,7.69% (inactive)
21,Cc1cccc(-n2c(Cc3cc(=O)[nH]c(=O)[nH]3)nnc2SC(C)C)c1,-16% (inactive)
22,C=CCC(NC(=O)Cc1ccccc1)C(=O)NCCC (stereo not drawn),1.08% (inactive)
